Assay in all cases: MAPPIT interaction score (arbitrary units); higher = stronger binary interaction signal, active = hit call of the paper
The target in one assay is CG13494. As to conditions: MAPPIT configuration: N-C; pair source set: screen_3.
The next assay addresses CG13843. As to conditions: MAPPIT configuration: N-C; pair source set: screen_3.
The next assay concerns the target Os-C. As to conditions: MAPPIT configuration: N-N; pair source set: RRS.
Another assay has as its target CG13840. As to conditions: MAPPIT configuration: N-N; pair source set: Curagen_low_conf.
A further assay concerns the target CG5674. As to conditions: MAPPIT configuration: N-N; pair source set: screen_2.
The target in the next assay is Klp98A. As to conditions: MAPPIT configuration: N-N; pair source set: screen_1.
The next assay has as its target Rpn13. As to conditions: MAPPIT configuration: N-N; pair source set: screen_2.
The target of the next assay is CG14074. As to conditions: MAPPIT configuration: N-N; pair source set: screen_2.
The next assay has as its target Su(var)2-10. As to conditions: MAPPIT configuration: N-C; pair source set: screen_3.
Another assay deals with TrxT. As to conditions: MAPPIT configuration: N-N; pair source set: screen_2.
The next assay concerns the target CG13901. As to conditions: MAPPIT configuration: N-N; pair source set: Finley_Y2H.
For the next assay, the target named is CG5862. As to conditions: MAPPIT configuration: N-N; pair source set: Curagen_high_conf.
The target of a further assay is RpLP1. As to conditions: MAPPIT configuration: N-N; pair source set: Curagen_low_conf.

A number with no mark means an inactive call.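 Rule for the calls: active = MAPPIT score above the 99th percentile of random reference set scores in the same batch; inactive = at or below it.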

The results in this text go back to the supplement of paper PMC10105736.
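Note: HEK293T cells with Epo stimulation, STAT-responsive firefly luciferase reporter, fold induction versus unstimulated cells divided by the larger fold induction of two negative controls lacking either bait or prey.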

B1: CG5021 (protein)
chain: MASATVRNVPLLDDDTIPFGEEDEMRDPSRAGQKYTHPYVTFFHLFFRGAAILIYMFCGWFSDSFITSFVFVVLFLSADFWTVKNISGRLLVGLRWWNYVDDDGVSHWVFESKNSESYQSRVNKNEQRIFWLGLILCPVFWGLFFLFALFGLKFKWLLLVMIAIALNAANLYGYVKCNYGANKDLNSAATDFVKTQFFKNAVDIMTRPSGAPPPTNVRPTGVV
Consider B1, for which, in the assay with CG13494, the MAPPIT interaction score is 0.956.

B2: Dpit47 (protein)
chain: MKQMAAQKAWTDEERLELAAQLDAELDAFIDGLEKKRYEEGWPEDRWQEEMDKHPFFMKRAPQPGDDVHPMFEGLQKLKYDPEENTRDELALNYKEDGNFYMKHKKFRMAIYSFTEGIKTKTDNPDVLAVLYNNRSAAHFFIKNYRSSLSDAQRALFYKPDYTKARWRSAQCAYELERFDLCTQMCEELLEVDVDNEVAIALLHKNKMKKLEIERNQRKEAAEAKRRLTRFHRLRDAIEQRAIKFDDQKVGKKDVLSEELLYPKFLPLEDHPVHLDEDGSTLIWPAAFSYPEFLYSDFYQQLPETTTMRDCLATLLTEKLPYDKAHNYRLGNVHVYYENRKVGCVHKVDEEKQLAEIIAEKGFFVSGGALLFYVVHKDSRVEQEFINERRRPMVYS
On to B2, for which the values for the MAPPIT interaction score with CG13843 and with Os-C were 3.75 (active) and 1.52, respectively.

B3: sina (protein)
chain: MSNKINPKRREPTAAAAGAGATGVATNTSTSTGSSSAGNTSSANTSSSSSSSLSSAGGGDAGMSADLTSLFECPVCFDYVLPPILQCSSGHLVCVSCRSKLTCCPTCRGPLANIRNLAMEKVASNVKFPCKHSGYGCTASLVYTEKTEHEETCECRPYLCPCPGASCKWQGPLDLVMQHLMMSHKSITTLQGEDIVFLATDINLPGAVDWVMMQSCFGHHFMLVLEKQEKYDGHQQFFAIVQLIGSRKEAENFVYRLELNGNRRRLTWEAMPRSIHEGVASAIHNSDCLVFDTSIAQLFADNGNLGINVTISLV
Turning to B3, the MAPPIT interaction score is -0.135 with CG13840, -0.0161 with CG5674, 0.0642 in the assay with Klp98A and 0.72 with Rpn13.

B4: z (protein)
chain: MSAQGEGGGAGGSGGGGAGSDGGGNAGQSSTGSGTVAVTNGGNSSAKNQLPLTPRFTAEEKEVLYTLFHLHEEVIDIKHRKKQRNKYSVRETWDKIVKDFNSHPHVSAMRNIKQIQKFWLNSRLRKQYPYRDGSSSNLSSGSAKISSVSVSVASAVPQQQQQQHHQQHDSVKVEPEYQISPDASEHNPQADTFDEIEMDANDVSEIDEDPMEQQQQQQQEAQAQAQAQAQAQAQVQSAAAEMQKMQQVNAVAAAAAANATMINTHQINVDQISAEKLTLNDLLHFKTARPREEIILIKHPEATATQIHTIPTQAQQHPMATITAGGYNQQIISEIKPQQITLAQYQAQQQQQAQAQAQAQAQAQAQAQAQAQAQAQAQQLAQQQLAAAQHQQLAAAVQVHHQQQQQQQAAVAVQQQQAAAAAAVKMQLTAATPTFTFSALPTVTAATTVPAAVPVPVATASSGSANSVAVNTSTASSVSINNTSLGGGGGNGATNSSATAADSFEERMNYFKIREAELRCKEQQLATEAKRIELNKAQDELKYMKEVHRLRVEELTMKIRILQKEEEQLRKCSTS
In the case of B4, the MAPPIT interaction score with CG14074 is -0.404; with Su(var)2-10, 1.09; with TrxT, -0.122.

B5: Ufl1 (protein)
chain: MGSDWDEIKRLAADFQKAQLTSTLQKLSERNCVEIVTLLLEKQMLEVVFTNDGKEYITPDHLEREIQDELYVNGGRANLVEVSKTLNVDLSRIELLAERISAENQSVHLVLGQLIDEDYISHIAQEINEKLVQRGEVSISELASQFDLPSDFLQHDVVEKHLGKIIKGRQDASNPRVFFTQAYIQRCKAKIRGALAAITRPINVAVILQKIGVQEKIFYSLLDEIAPAGQVTSKQANSQYVPHIYAKTQADWVNSFYKQNSFLEYDAIQKLGISDAKSYIRKQFPNEEFLYLKRVALGARLVELTVVTALNECSATKQYLDLTTILPSNLSEEDIEEVFSTIMAQKHSNPSNFVYLDGIVFSQPYLAQLVQPCQALAESQAKAAIDGGVYQQYIVEKTLAQKGNVSTQELEDEGKVDKRDERRKKASSGKAGGGAQGRETKTKSTKKHQRGKAAAQFDSDDEDDAQQGSRGGGGASKKAVKPLELVKTADIVKLITASLEEEGLEHLSKSIASLYTNQFNQTALARAQELFEATPQTNRRQTHAAIQDRINTLLIDIRLYEKGLKLFPQDTQTQLVKYLLKSLGNEICNELSLYVASECNLTVKNTNLNVDQRNKLAQECEAQYRAALLEQNKALNKSIDDFELATETVLKTCSMIIKKVDKKKDRLLIADHKKKLQKQLLECNEPALLLHLAALILFTTITGSILHASGKFVSAILQHIRGSLNEDQNALLLRYHDLVLQVLQAIPDSNESKLANEHLQTMQNQVVELAQNFSRASISKAD
B5: the MAPPIT interaction score in the assay with CG13901 was 1.55; with CG5862, -0.395; with RpLP1 it was -0.273.
